HCMV antiviral: qHTS Assay for inhibitors of the human cytomegalovirus (HCMV); HFF cells, HCMV-luciferase reporter, 72 h; active compounds read low; activity change, negative = inhibition, % at 57.5 µM; 410,000 compounds, 4.5% hits; AID 1259415, 2018; in the data active means activity change below about -60%; inconclusive means no clear call, values can overlap the other calls; inactive means above about -39%
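HFF cells seeded 16 h at 37C, treated with compounds, infected with luciferase-reporter HCMV at MOI 1 PFU/cell; luciferase read at 72 h post infection, normalized to buffer-only and Salinomycin controls.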
Pf growth 48h: Primary qHTS for delayed death inhibitors of the malarial parasite plastid, 48 hour incubation. 310,000 compounds, 5.9% hits. Potency, µM (series often up to 28.7 µM), for the others: top-dose activity change, negative = inhibition, most hits filed as inhibitors. P. falciparum luciferase growth in erythrocytes, 48 h. AID 504832, 2011; further: potency means the concentration at half of the fitted maximal effect
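Parasite viability was followed by luminescence of a genomically integrated firefly luciferase. Cultures held 0.1% parasitemia at 2% hematocrit (final), incubated under 5% CO2 at 37 C.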
Pf growth 96h: Primary qHTS for delayed death inhibitors of the malarial parasite plastid, 96 hour incubation | 320,000 compounds, 6.9% hits | P. falciparum luciferase reporter growth, 96 h | Potency, µM (highest dose often 28.7 µM), for the others: at the highest dose activity change, negative = inhibition, most hits filed as inhibitors; further: potency means the concentration at half of the fitted maximal effect
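Luminescence readout: decreased luciferase signal marks inhibited growth of reporter-expressing P. falciparum in infected red cells (2% hematocrit, 0.05% parasitemia final), exposed to compound two generations (96 h, 37 C, 5% CO2).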
HCV inh: qHTS Assay for Inhibitors of Hepatitis C Virus (HCV) | Huh7.5.1 HCVcc-Cre infection, luciferase reporter, 44 h | Potency, µM (highest dose often 41.8 µM), for inactives: top-dose activity change, negative = inhibition, actives largely listed as inhibitors | 340,000 compounds, 3.4% hits; further: potency means the concentration at half of the fitted maximal effect
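Cells seeded at 1,000/well and cultured 4 h, then compounds added followed by HCVcc-Cre virus (~0.5 moi). After 44 h further culture, luciferase substrate was added, plates held 15 min at room temperature, and luminescence read for 15 sec.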
Starred values were filed as active, the others as inactive; ? = inconclusive; . = no result given; ! = a repeat was not active. Shown are actives, neighbours in structure and some others; about 13% of the full set was active somewhere. Unless noted, the call rests on the fitted dose curve; in most records, active means well fitted inhibition curve with a large enough effect; inconclusive means small, poorly fitted or top-dose-only effect, or another doubt; inactive means no such curve, though single readings can be large or run the other way. On the % scale 0 is the no-effect control and ±100 the full control effect.

SMILES | HCMV antiviral | Pf growth 48h | Pf growth 96h | HCV inh
Cc1nc2ccccc2n(CC(=O)Nc2cc(Cl)cc(Cl)c2)c1=O | -60.6* | ? | 12.7% | -28.4%
CCOC(=O)[C@]12Cc3c(cc(OC)c(OC)c3OC)[C@H]1N(CCC(=O)OC)C(=O)c1cc(OC)ccc12 | -105.2* | . | . | .
CC(Sc1nc2nn(-c3ccccc3)c(=O)c-2c2n1CCCCC2)C(N)=O (configuration not stated) | -12.1 | -16.1% | . | 6.0%
CCSc1nc2c(c(=O)n1CC)SC(C)C2 (configuration not stated) | -11.9 | -21.3% | 38.4% | 0.9%
CC1=C(C(=O)Nc2ccccc2)C(CC(C)C)n2nc(SCc3ccccc3C)nc2N1 (configuration not stated) | 2.6 | . | . | .
CCCc1ccc(C(C)NC(=S)NCc2ccc(F)cc2)cc1 (configuration not stated) | -27.3 | ? | 11.7µM* | -12.5%
CCCSc1nc(SCC(=O)NCc2ccccc2)c2c3c(sc2n1)COC(C)(CC)C3 (configuration not stated) | 28.5 | ? | 14.7µM* | -11.8%
CCOc1ccc(S(=O)(=O)Nc2cccc(N(C)S(C)(=O)=O)c2)cc1 | -35.4 | -7.4% | . | 10µM*
Cc1ccc(OCC(=O)N2N=C(C(F)(F)F)CC2(O)C(C)(C)C)cc1C (configuration not stated) | -90.8* | . | ? | -24.5%
CCc1ccc(-n2c(=O)c3c4c(sc3n(CC(=O)NC(C)CC)c2=O)CCCC4)cc1 (configuration not stated) | -2.9 | . | . | .
COc1ccc(NC(=O)CSC2=Nc3ccccc3C3=NC(CC(=O)NCc4ccco4)C(=O)N23)cc1 (configuration not stated) | 3.1 | . | . | .
Cc1ccc2c(c1)C(=O)OC(C(=O)Nc1ncc(Cc3ccccc3Cl)s1)C2 (configuration not stated) | -23.4 | . | . | .
Nc1ccc(-c2nc3c(Cl)cc(N)cc3[nH]2)cc1 | ? | ? | 9.28µM* | ?
O=C(NCCSCc1ccc(Cl)cc1)c1cccs1 | -5.0 | 3.29µM* | 10.4µM* | -7.8%
COc1ccccc1/C=C/C(=O)c1ccc(NC(C)=O)cc1 | -101.5* | -29.2% | 0.0% | ?
COc1cc(OC)cc(N2C(=O)CSC23C(=O)Nc2ccccc23)c1 (configuration not stated) | 6.2 | . | . | .
CC(C(=O)Nc1ccc(F)cc1Cl)N(C)CCOc1ccccc1 (configuration not stated) | -61.3* | 2.8% | 42.3% | -21.2%
COc1cccc(/C=N/NC(=O)c2ccc(=O)n(C)c2)c1O | 83.7 | ? | 7.0% | -16.3%
O=C(NNS(=O)(=O)c1ccc(C(=O)NC2CCCC2)cc1)c1ccncc1 | 9.0 | 15.8% | -10.1% | 20.9%
CCOC(=O)C1=C(C)Nc2nnnn2C1c1ccc(OC)c(Br)c1 (configuration not stated) | 20.6 | ? | 11.7µM* | -11.5%
O=C(CCCCCNC(=O)c1ccccc1)N=Nc1c(O)[nH]c2c(Br)cc(Br)cc12 | . | 11.7µM* | 0.0% | .
CCSC1=C(C#N)C(c2ccccc2OC)CC(=O)N1 (configuration not stated) | -74.9* | 8.9% | 7.3% | -7.6%
C[C@@H]1COc2cccc(NCCO)c2S(=O)(=O)N1 | 5.1 | . | . | .
COc1ccc(NCc2cc3cc4c(cc3n(CC(=O)Nc3ccccc3)c2=O)OCO4)cc1 | 71.7 | . | . | .
FC(F)(F)c1cc(-c2ccco2)nc(NCc2ccccc2)n1 | -12.0 | ? | ? | ?
SMILES | HCMV antiviral | Pf growth 48h | Pf growth 96h | HCV inh
Nc1ccc(-c2nnn(CC(=O)N3CCCCC3)n2)cc1 | -2.4 | 37.6% | ? | -3.8%
COc1ccc2[nH]cc(/C=N/NS(=O)(=O)c3ccc(C)cc3)c2c1 | -64.5* | 5.2% | 26.6% | 11.2µM*
CC(C)C[C@@H]1COc2cccc(N3CCC[C@@H]3CO)c2S(=O)(=O)N1 | -31.7 | . | . | .
CNC(=S)N/N=C(\C)c1ccc(N2CCOCC2)cc1 | -99.3* | -3.8% | 10.4µM* | -15.3%
CCOC(=O)N1CCC(NC(=O)c2sc3nc4n(c(=O)c3c2C)CCCC4)CC1 | -9.8 | . | 2.33µM* | 11.0%
CN(c1ccccc1)S(=O)(=O)c1cccc(NC(=O)C2CCCO2)c1 (configuration not stated) | -62.3* | . | . | 5.0%
Cc1cc(S(=O)(=O)N2CCCCC2CCNC(=O)C(=O)NCc2cccnc2)ccc1F (configuration not stated) | -26.1 | ? | 13.1µM* | -1.6%
CSc1ccc(CCNC(=O)C2CCN(c3ncnc4c3nc3n4CCCCC3)CC2)cc1 | -26.1 | . | . | .
COc1ccc(CN2CCNC(=O)C2CC(=O)NC2Cc3ccccc3C2)c(OC)c1 (configuration not stated) | 24.2 | 16.0% | 1.9% | -11.7%
CCOCCCn1c(SCC(=O)Nc2cccc(OC)c2)nc2ccccc2c1=O | -73.3*! | ? | -7.8% | ?
Cc1cccc(NC(=O)c2ccc(N3CCCCC3)c([N+](=O)[O-])c2)n1 | 51.9 | 5.7% | -1.8% | -27.0%
COC(=O)CCn1nnc(-c2ccc(C)cc2)n1 | -20.0 | 9.5% | . | ?
O=S(=O)(NCCc1csc2nc(-c3ccc(Cl)cc3)nn12)c1cccs1 | -5.2 | . | . | .
O=C(c1ccccc1)c1ccc(OCC(O)CNCc2cccc(Cl)c2)cc1 (configuration not stated) | -1.2 | -26.9% | -26.8% | 28.5%
CC(C)Cn1cc(NC(=O)NCc2ccccc2Cl)c2ccccc2c1=O | -9.2 | . | . | .
Cc1ccc(NC(=O)c2c(C)oc3ncn(CC(C)C)c(=O)c23)nc1 | -2.2 | . | . | .
Cn1c(OCc2cccnc2)nc2c1c(=O)n(Cc1ccc(Cl)cc1)c(=O)n2C | ? | . | . | 11.2µM*
CN1C(=O)/C(=C2\SC(=S)N(NC(=O)c3cccnc3)C2=O)c2ccccc21 | 105.8 | 9.3% | 2.94µM* | 14.5%
O=C(Nc1ccsc1C(=O)NC1CC1)c1ccccc1 | -28.3 | -5.6% | 0.2% | ?
CC(NC(=O)c1cc2sccc2n1Cc1ccc(F)cc1)c1ccccc1 (configuration not stated) | -85.5* | . | . | .
O=C1NC(c2ccc(Cl)cc2)Nc2ccccc21 (configuration not stated) | -29.7 | -17.4% | 0.0% | 13.4%
CCN(c1cccc(C)c1)S(=O)(=O)c1cccc(C(=O)O)c1 | 26.1 | . | 29.9% | 9.7%
CCSc1ncc(Cl)c(C(=O)Nc2c(C(=O)Nc3ccc(Cl)cc3)oc3ccccc23)n1 | -5.9 | . | . | .
CCOc1ccc(N(CC)S(=O)(=O)N2CCCC(C(=O)NCc3ccccc3Cl)C2)cc1 (configuration not stated) | -14.8 | . | . | .
CC1CCN(S(=O)(=O)c2ccc3c(c2)N(CC(=O)NCCN(C)C)C(=O)CS3)CC1 | 0.2 | . | . | .
